# From the supplement of paper PMC10515830
# Where a name gives a salt, the structure may show the parent alone.
# Assays:
# Conditions in all cases: 10 µM; exposure time 6 h
# [1] = test system: Danio rerio larvae (5 dpf); experiment: difference in excitability vs DMSO (percentage points); higher = more excitable than DMSO
# Procedure, shortened: (§1)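 Library compounds were tested at 10 µM final in 100 µL egg water on wild-type 5 dpf zebrafish larvae in 96-well plates for 6 h, with 48 larvae per compound. After 3 h, plates at 28.5 ℃ were imaged every 6 s during a 3-h run of moving lines and 100 ms, 400Hz tones. Behaviours were quantified by Z-LaP Tracker and reported as the compound mean less the vehicle control mean, in percentage points.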
# [2] = test system: Danio rerio larvae (5 dpf); experiment: difference in startle response vs DMSO (percentage points); higher = stronger startle than DMSO
# Procedure, shortened: as §1
# [3] = test system: Danio rerio larvae (5 dpf); experiment: difference in activity during first hour vs DMSO (percentage points); higher = more activity than DMSO
# Procedure, shortened: as §1
# [4] = test system: Danio rerio larvae (5 dpf); experiment: difference in habituation to acoustic stimuli vs DMSO (percentage points); higher = more habituation than DMSO
# Procedure, shortened: as §1
# [5] = test system: Danio rerio larvae (5 dpf); experiment: difference in combined optomotor response to red, green and blue moving lines vs DMSO (percentage points); higher = stronger optomotor response than DMSO
# Procedure, shortened: as §1
SMILES,difference in excitability [1],difference in startle response [2],difference in activity during first hour [3],difference in habituation to acoustic stimuli [4],difference [5]
CCC(=O)NCC[C@@H]1CCc2ccc3c(c21)CCO3 [Ramelteon],33,0.219,-13.3,-1.29,6.65
Cc1cc2c(s1)Nc1ccccc1N=C2N1CCN(C)CC1 [Olanzapine],26.1,-4.9,8.52,-8.45,4.38
C=C1/C(=C\C=C2/CCC[C@]3(C)[C@@H]([C@H](C)CCCC(C)(C)O)CC[C@@H]23)C[C@@H](O)C[C@@H]1O [Calcitriol],7.32,-3.08,-9.65,5.79,-3.39
CO[C@H]1C[C@@H]2CC[C@@H](C)[C@@](O)(O2)C(=O)C(=O)N2CCCC[C@H]2C(=O)O[C@H]([C@H](C)C[C@@H]2CC[C@@H](OC(=O)C(C)(CO)CO)[C@H](OC)C2)CC(=O)[C@H](C)/C=C(\C)[C@@H](O)[C@@H](OC)C(=O)[C@H](C)C[C@H](C)/C=C/C=C/C=C/1C [Temsirolimus],7.02,-6.86,-1.53,4.35,0.433
CC(C)n1c(/C=C/C(O)CC(O)CC(=O)O)c(-c2ccc(F)cc2)c2ccccc21 (stereo not given) [Fluvastatin (sodium salt hydrate)],11.5,-2.51,4.55,-1.22,3.05
Nc1nc2c(ncn2COC(CO)CO)c(=O)[nH]1 [Ganciclovir],1.56,3.58,7.53,2.18,4.57
Cc1cc(C2CCCCC2)n(O)c(=O)c1 [Ciclopirox],3.8,-2.37,8.43,5.39,8.2
CC(C)(C)NC[C@H](O)COc1cccc2c1CCCC2=O [Levobunolol (hydrochloride)],5.55,1.6,12.7,-1.95,5.62
Cc1ccc(N(CC2=NCCN2)c2cccc(O)c2)cc1 [Phentolamine (mesylate)],-0.363,0.261,20,5.59,-2.55
Nc1nc(=O)n([C@@H]2CS[C@H](CO)O2)cc1F [Emtricitabine],1.12,-4.62,11.4,4.83,7.06
C[N+]1(C)CCC(OC(=O)C(O)(c2ccccc2)C2CCCC2)C1 (stereo not given) [Glycopyrrolate],-0.597,-8.53,7.84,-7.11,-2.89
CCCCC[C@H](O)/C=C/[C@H]1[C@H](O)CC(=O)[C@@H]1C/C=C\CCCC(=O)O [Prostaglandin E2],16.7,-5.41,2.46,4.14,5.15
Cc1cc(C(C)(C)C)c(O)c(C)c1CC1=NCCN1 [Oxymetazoline (hydrochloride)],2.23,-0.966,-13.2,6.77,0.729
Nc1ccc(C(=O)NCC(=O)O)cc1 [4-Aminohippuric Acid],3.62,5.22,3.44,-0.693,7.16
C[C@H](CCC(=O)O)[C@H]1CC[C@H]2[C@@H]3CC[C@@H]4C[C@H](O)CC[C@]4(C)[C@H]3C[C@H](O)[C@]12C [Deoxycholic Acid],13.1,-0.179,23.8,3.17,0.759
CC(C(=O)O)c1cccc(C(=O)c2ccccc2)c1 (racemic) [(±)-Ketoprofen],0.309,-1.06,8.57,6.2,11.1
CC(=O)O[C@H]1CC[C@@]2(C)C(=CC[C@@H]3[C@@H]2CC[C@]2(C)C(c4cccnc4)=CC[C@@H]32)C1 [Abiraterone Acetate],9.1,-1.78,-2.76,-1.15,2.44
CC(=O)CC(c1ccccc1)c1c(O)c2ccccc2oc1=O (racemic) [(±)-Warfarin],7.35,-1.45,-0.141,-3.9,-1.34
C=C[C@H]1CN2CC[C@H]1C[C@H]2[C@H](O)c1ccnc2ccc(OC)cc12 [Quinine],11.3,10.1,-2.96,0.181,-0.242
CS(=O)(=O)CCNCc1ccc(-c2ccc3ncnc(Nc4ccc(OCc5cccc(F)c5)c(Cl)c4)c3c2)o1 [Lapatinib],-0.459,0.335,-8.64,-0.929,1.37
CC1OC2(CS1)CN1CCC2CC1 (stereo not given) [Cevimeline (hydrochloride)],-6.36,-3.25,16.4,-3.9,-1.46
CC[C@H](C)[C@H](N)C1=N[C@H](C(=O)N[C@@H](CC(C)C)C(=O)N[C@H](CCC(=O)[O-])C(=O)N[C@H](C(=O)N[C@H]2CCCCNC(=O)[C@H](CC(N)=O)NC(=O)[C@@H](CC(=O)[O-])NC(=O)[C@H](Cc3cnc[nH]3)NC(=O)[C@@H](Cc3ccccc3)NC(=O)[C@H]([C@@H](C)CC)NC(=O)[C@@H](CCCN)NC2=O)[C@@H](C)CC)CS1.[Zn+2] [Bacitracin (zinc)],20.6,-4.52,30.1,-11,-7.98
CO/N=C1\CN(c2nc3c(cc2F)c(=O)c(C(=O)O)cn3C2CC2)CC1CN (stereo not given) [Gemifloxacin (mesylate)],7.63,9.12,11,-1.77,2.04
Clc1ccc2c(c1)CCc1cccnc1C2=C1CCNCC1 [Desloratadine],10.4,3.48,2.87,-2.42,1.86
